Measured potencies and affinities stand elsewhere. The source made the active and inactive calls.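 Rule for the calls: active = signal-lowering compounds whose fitted half-maximal concentration is at or below twice the top tested dose in every run; inconclusive = runs disagree, flat 30 to 70% inhibition, or poor curve fit; inactive = the rest.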
Target: Protein S100-A4 (Homo sapiens) (UniProt P26447)
Assay: S100A4-myosin IIA binding inhibitor potency, dose response, biochemical, fluorescence polarization, cherry-picked hits (AID 687001)

Protein S100-A4 (Homo sapiens), sequence (P26447 whole entry, looked up): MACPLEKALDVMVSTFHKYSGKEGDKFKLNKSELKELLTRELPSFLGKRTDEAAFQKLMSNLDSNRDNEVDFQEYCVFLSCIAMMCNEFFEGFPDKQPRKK

| SMILES | outcome |
| --- | --- |
| CCc1noc(C)c1C(=O)Nc1nc(-c2ccc(OC)cc2OC)cs1 | inactive |
| O=C(CN1C(=O)/C(=C/c2ccccc2Cl)SC1=S)NC1C=CS(=O)(=O)C1 (stereo not given) | inactive |
| Cc1ccc(CNc2cnccn2)s1 | inactive |
| O=C(NCc1ccncc1)C1CCCN(S(=O)(=O)c2cc(Cl)ccc2Cl)C1 (stereo not given) | inactive |
| COc1ccccc1CCNC(=O)C(=O)NCCC1CCCCN1S(=O)(=O)c1ccccc1 (stereo not given) | inactive |
| COc1cccc(-c2ccc3n(c2=O)C[C@H]2[C@H](CO)[C@@H](C(=O)N4CCOCC4)N[C@@H]32)c1 | inactive |
| C[C@@H]1CN([C@H](C)CO)C(=O)c2cccc(NC(=O)c3ccncc3)c2O[C@@H]1CN(C)C | inactive |
| Cc1ccc(N(C)S(=O)(=O)c2ccc3[nH]cc(C(=O)NCCCN4CCOCC4)c(=O)c3c2)cc1C | inactive |
| CCCN(CCC)Cc1cc(=O)oc2cc(C)c(C)cc12 | inactive |
| Cc1ccc(NS(=O)(=O)c2ccc(-c3coc(C)n3)cc2)c(C)c1 | inactive |
| Cc1cnc(CN(C)C(=O)C2CCC(=O)N(CCc3ccccc3)C2)[nH]1 (stereo not given) | inactive |
| O=C(Cc1c(F)cccc1Cl)Nc1ccccn1 | inactive |
| CO[C@@H]1CN(C)C(=O)c2ccc(NC(=O)c3ccc4c(c3)OCO4)cc2OC[C@@H](C)N(Cc2ccc3c(c2)OCO3)C[C@H]1C | inactive |
| Cc1cc(=O)oc2c(C)c(OCC(=O)N3CCN(C(=O)C4COc5ccccc5O4)CC3)ccc12 (stereo not given) | inactive |
| CCOC(=O)[C@]12CCCC=C1N(Cc1cccc3ccccc13)C(=O)[C@H](CC(=O)NCCCN1CCCC1=O)C2 | inactive |
